Read-out in experiment [1]: TIMP metallopeptidase inhibitor 1 (TIMP1), TIMP1 (gene 7076)
Description: BSK_hDFCGF_TIMP1: BioMAP Diversity Plus: hDFCGF Assay for TIMP metallopeptidase inhibitor 1 (TIMP1) Biomarker Activity (AID 2283062). The note with it: primary human foreskin fibroblasts; actives raise or lower the signal. The procedure, abridged: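 Primary human foreskin fibroblasts in the hDFCGF system were dosed with compound for 24 h, then TIMP-1 was measured by ELISA. Activity was fitted bidirectionally relative to DMSO control; parallel SRB staining assessed cytotoxicity.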

Read-out in experiment [2]: Monokine induced gamma interferon (MIG), CXCL9 (gene 4283)
Description: BSK_hDFCGF_MIG: BioMAP Diversity Plus: hDFCGF Assay for Monokine induced gamma interferon (MIG) Biomarker Activity (AID 2283063). The note with it: primary human foreskin fibroblasts; actives raise or lower the signal. The procedure, abridged: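 ELISA read-out of MIG from primary human dermal fibroblasts 24 h post-dosing. Gain or loss of signal fitted bidirectionally, DMSO as baseline.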

Read-out in experiment [3]: Matrix Metallopeptidase 1 (MMP1), MMP1 (gene 4312)
As to the kind of experiment: BSK_hDFCGF_MMP1: BioMAP Diversity Plus: hDFCGF Assay for Matrix Metallopeptidase 1 (MMP1) Biomarker Activity (AID 2283064). The note with it: primary human foreskin fibroblasts; actives raise or lower the signal. The procedure, abridged:
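hDFCGF primary fibroblasts (human foreskin); chemical added; 24 h; MMP1 by ELISA; bidirectional fit vs DMSO.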

Read-out in experiment [4]: Vascular cell adhesion molecule 1 (VCAM1), VCAM1 (gene 7412)
Description: BSK_hDFCGF_VCAM1: BioMAP Diversity Plus: hDFCGF Assay for Vascular cell adhesion molecule 1 (VCAM1) Biomarker Activity (AID 2283065).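 On AC50: VCAM-1 protein level quantified by ELISA after 24 h chemical exposure.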 The note with it: primary human foreskin fibroblasts; actives raise or lower the signal. The essentials:
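Primary human foreskin fibroblasts (hDFCGF system) were dosed with chemical and VCAM-1 was measured by ELISA 24 h later. Bidirectional curve fitting used DMSO as negative control and activity baseline.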

Read-out in experiment [5]: Plasminogen activator inhibitor-1 (PAI1), SERPINE1 (gene 5054)
Description: BSK_hDFCGF_PAI1: BioMAP Diversity Plus: hDFCGF Assay for Plasminogen activator inhibitor-1 (PAI1) Biomarker Activity (AID 2283066). The note with it: primary human foreskin fibroblasts; actives raise or lower the signal. The procedure, abridged:
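PAI-1 levels, determined by ELISA, served as the endpoint in human foreskin fibroblast cultures exposed to compound for 24 h, with DMSO as baseline.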

Read-out in experiment [6]: Intercellular Adhesion Molecule 1 (ICAM1), ICAM1 (gene 3383)
Description: BSK_KF3CT_ICAM1: BioMAP Diversity Plus: KF3CT Assay for Intercellular Adhesion Molecule 1 (ICAM1) Biomarker Activity (AID 2283067). The note with it: primary human keratinocytes with fibroblasts; actives raise or lower the signal. The procedure, abridged:
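Human keratinocyte plus foreskin fibroblast primary co-culture was exposed to chemical for 24 h. ICAM-1 was then quantified by ELISA, and the data were fit bidirectionally against DMSO as the negative control and baseline.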

Read-out in experiment [7]: Interferon-gamma inducible Protein 10 (IP10), CXCL10 (gene 3627)
As to the kind of experiment: BSK_KF3CT_IP10: BioMAP Diversity Plus: KF3CT Assay for Interferon-gamma inducible Protein 10 (IP10) Biomarker Activity (AID 2283068). The note with it: primary human keratinocytes with fibroblasts; actives raise or lower the signal. The essentials: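 ELISA read-out of IP-10 after 24 h chemical dosing of human skin primary co-culture (keratinocytes, foreskin fibroblasts). Gain or loss of signal relative to DMSO, bidirectional curve fit.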

Experiment [8] can be described thus: BSK_KF3CT_SRB: Viability Assessment in the BioMAP Diversity Plus: KF3CT Assay (AID 2283069).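 Further: total protein by sulforhodamine B staining as a cytotoxicity measure; read 24 h after compound addition; fitted for both signal gain and loss against DMSO baseline.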 The note with it: primary human keratinocytes with fibroblasts. The essentials: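 Keratinocytes co-cultured with foreskin fibroblasts (human primary); chemical added, 24 h; fix 10% TCA, stain 0.1% SRB, A560. Bidirectional fit vs DMSO.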
Read-out in experiment [9]: Interleukin-1 alpha (IL1a), IL1A (gene 3552)
Description: BSK_KF3CT_IL1a: BioMAP Diversity Plus: KF3CT Assay for Interleukin-1 alpha (IL1a) Biomarker Activity (AID 2283070). The note with it: primary human keratinocytes with fibroblasts; actives raise or lower the signal. The essentials: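 Chemicals were dosed onto co-cultured human keratinocytes and foreskin fibroblasts, IL-1a was quantified by ELISA at 24 h, and activity was fitted in both directions relative to DMSO controls.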

Read-out in experiment [10]: TIMP metallopeptidase inhibitor 2 (TIMP2), TIMP2 (gene 7077)
As to the kind of experiment: BSK_KF3CT_TIMP2: BioMAP Diversity Plus: KF3CT Assay for TIMP metallopeptidase inhibitor 2 (TIMP2) Biomarker Activity (AID 2283071). The note with it: primary human keratinocytes with fibroblasts; actives raise or lower the signal. The procedure, abridged: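 Keratinocyte–fibroblast co-culture, 24 h exposure; TIMP-2 ELISA, DMSO-normalised bidirectional fit. Parallel SRB (0.1%, TCA-fixed, 560 nm) total-protein staining gauges cytotoxicity.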

Read-out in experiment [11]: Transforming growth factor beta 1 (TGFb1), TGFB1 (gene 7040)
As to the kind of experiment: BSK_KF3CT_TGFb1: BioMAP Diversity Plus: KF3CT Assay for Transforming growth factor beta 1 (TGFb1) Biomarker Activity (AID 2283072). The note with it: primary human keratinocytes with fibroblasts; actives raise or lower the signal. The procedure, abridged: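 Signal changes in either direction, relative to DMSO, define activity here. TGF-b1 is read by ELISA from a human keratinocyte-fibroblast co-culture 24 h post-dose.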

Read-out in experiment [12]: C-C motif chemokine 2 (Homo sapiens) (UniProt P13500)
As to the kind of experiment: BSK_KF3CT_MCP1: BioMAP Diversity Plus: KF3CT Assay for Monocyte Chemoattractant Protein 1 (MCP1/CCL2) Biomarker Activity (AID 2283073). The note with it: primary human keratinocytes with fibroblasts; actives raise or lower the signal. The procedure, abridged: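 Human keratinocyte plus foreskin fibroblast primary co-culture exposed to chemical for 24 h. MCP-1 levels measured by ELISA. Bidirectional curve fitting relative to DMSO negative control as baseline.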

Read-out in experiment [13]: Matrix Metallopeptidase 9 (MMP9), MMP9 (gene 4318)
As to the kind of experiment: BSK_KF3CT_MMP9: BioMAP Diversity Plus: KF3CT Assay for Matrix Metallopeptidase 9 (MMP9) Biomarker Activity (AID 2283074).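 On AC50: MMP9 protein level quantified by ELISA in the co-culture.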 The note with it: primary human keratinocytes with fibroblasts; actives raise or lower the signal. The essentials: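 Human keratinocyte/foreskin fibroblast co-culture; compound added; 24 h; MMP-9 by ELISA; bidirectional fit vs DMSO baseline.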

Read-out in experiment [14]: urokinase plasminogen activator (uPA), PLAU (gene 5328)
As to the kind of experiment: BSK_KF3CT_uPA: BioMAP Diversity Plus: KF3CT Assay for urokinase plasminogen activator (uPA) Biomarker Activity (AID 2283075). The note with it: primary human keratinocytes with fibroblasts; actives raise or lower the signal. The essentials: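 ELISA readout of uPA, analyzed for signal gain or loss relative to DMSO, from a human primary keratinocyte–foreskin fibroblast co-culture measured 24 h after chemical treatment.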

Read-out in experiment [15]: CD40, CD40 (gene 958)
As to the kind of experiment: BSK_LPS_CD40: BioMAP Diversity Plus: LPS Assay for CD40 Biomarker Activity (AID 2283076). The note with it: primary human HUVEC with PBMC; actives raise or lower the signal. The essentials:
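Primary human umbilical vein endothelial cells co-cultured with peripheral blood mononuclear cells, LPS-stimulated, were dosed with chemical and read 24 h later. CD40 levels were measured by ELISA and fitted bidirectionally against DMSO as negative control and baseline.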

Read-out in experiment [16]: E-selectin (Homo sapiens) (UniProt P16581)
As to the kind of experiment: BSK_LPS_Eselectin: BioMAP Diversity Plus: LPS Assay for Eselectin Biomarker Activity (AID 2283077). The note with it: primary human HUVEC with PBMC; actives raise or lower the signal. The essentials:
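Human umbilical vein endothelial cells co-cultured with peripheral blood mononuclear cells under LPS stimulation; E-selectin measured by ELISA 24 h after chemical dosing. Activity fitted bidirectionally against DMSO as negative control and baseline.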

Read-out in experiment [17]: Interleukin-8 (IL8), CXCL8 (gene 3576)
As to the kind of experiment: BSK_LPS_IL8: BioMAP Diversity Plus: LPS Assay for Interleukin-8 (IL8) Biomarker Activity (AID 2283078). The note with it: primary human HUVEC with PBMC; actives raise or lower the signal. The procedure, abridged: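 Human umbilical vein endothelial cells co-cultured with PBMC were stimulated with LPS; IL-8 levels were measured by ELISA 24 h after chemical dosing. Activity was fitted bidirectionally against DMSO as negative control and baseline.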

Experiment [18] in a line: BSK_LPS_SRB: Viability Assessment in the BioMAP Diversity Plus: LPS Assay (AID 2283079).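 Further: total protein by sulforhodamine B absorbance as a cytotoxicity measure; measured one day after compound addition; fitted in both directions against DMSO so loss or gain of signal counts.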 The note with it: primary human HUVEC with PBMC. The essentials:
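Human umbilical vein endothelial cells co-cultured with PBMC (LPS system) were dosed for 24 h. Total protein was stained with 0.1% sulforhodamine B after 10% TCA fixation, read at 560 nm, and fitted bidirectionally against DMSO baseline.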

Read-out in experiment [19]: Monocyte Chemoattractant Protein-1 (MCP1), CCL2 (gene 6347)
As to the kind of experiment: BSK_LPS_MCP1: BioMAP Diversity Plus: LPS Assay for Monocyte Chemoattractant Protein-1 (MCP1) Biomarker Activity (AID 2283081).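 Further: co-culture stimulated with LPS; secreted MCP-1 protein quantified by ELISA in culture supernatant.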 The note with it: primary human HUVEC with PBMC; actives raise or lower the signal. The essentials: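 HUVEC plus PBMC co-culture (human primary cells, LPS system) exposed to test chemical for 24 h; MCP-1 measured by ELISA. Bidirectional curve fitting against DMSO baseline; parallel SRB total-protein staining flags overt cytotoxicity.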

Read-out in experiment [20]: Interleukin-1 alpha (IL1a), IL1A (gene 3552)
Description: BSK_LPS_IL1a: BioMAP Diversity Plus: LPS Assay for Interleukin-1 alpha (IL1a) Biomarker Activity (AID 2283080). The note with it: primary human HUVEC with PBMC; actives raise or lower the signal. The procedure, abridged:
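Human umbilical vein endothelial cells co-cultured with peripheral blood mononuclear cells were LPS-stimulated and exposed to test chemicals for 24 h. IL-1 alpha was quantified by ELISA, with bidirectional curve fitting against DMSO as the negative control and baseline.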

Activity calls are given as the source filed them. How the source made its calls: active means hit-call score of the fitted dose curve at least 0.9, where 1 is the maximum; inactive means score below 0.9.

One may read the AC50 as the concentration giving half of the maximal activity seen.

Sequence of E-selectin (Homo sapiens) (P16581 whole entry, looked up): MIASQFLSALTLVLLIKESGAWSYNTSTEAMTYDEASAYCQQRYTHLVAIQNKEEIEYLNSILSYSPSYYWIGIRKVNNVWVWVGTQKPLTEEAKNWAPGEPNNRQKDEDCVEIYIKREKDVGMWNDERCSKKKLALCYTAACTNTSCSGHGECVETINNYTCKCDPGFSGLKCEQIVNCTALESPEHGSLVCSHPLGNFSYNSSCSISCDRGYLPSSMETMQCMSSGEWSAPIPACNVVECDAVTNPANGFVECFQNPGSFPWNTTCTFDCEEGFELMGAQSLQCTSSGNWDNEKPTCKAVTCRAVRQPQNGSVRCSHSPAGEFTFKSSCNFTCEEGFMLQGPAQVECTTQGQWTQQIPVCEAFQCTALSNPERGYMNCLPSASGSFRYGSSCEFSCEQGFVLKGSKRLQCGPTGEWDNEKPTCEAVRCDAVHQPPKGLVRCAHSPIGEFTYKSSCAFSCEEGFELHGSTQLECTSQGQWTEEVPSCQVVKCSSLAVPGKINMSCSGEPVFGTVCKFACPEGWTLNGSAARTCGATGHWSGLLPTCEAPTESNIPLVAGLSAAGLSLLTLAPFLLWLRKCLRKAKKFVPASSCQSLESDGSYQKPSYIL

In the case of `CCCCCCCCCCCC[N+](C)(C)C`, the outcome in [1] and in experiment [6] was inactive. The AC50 in [2] was 30.6 µM (active); in experiment [3], 4.94 µM (active); in experiment [4], 15.4 µM (active); in experiment [5], 20 µM (active); in experiment [7] it was 36 µM (active); in [8] it was 33.9 µM (active). Also, the AC50 in [9] was 32.5 µM (active); in experiment [10], 27.8 µM (active); in experiment [11], 26.6 µM (active); in experiment [12], 29.7 µM (active); in experiment [13], 30.7 µM (active); in experiment [14], 34 µM (active). In addition, the AC50 in [15] was 16.9 µM (active); in [16] it was 20.3 µM (active); in [17], 20 µM (active); in [18], 25.7 µM (active); in experiment [19], 25.5 µM (active).
Consider `CCN(Cc1cccnc1)C(=O)c1cccc(Cl)c1[C@]1(C)C(=O)N(Cc2ccc(OC)cc2OC)c2ccc(Cl)cc21`, for which the result in experiment [1], in [2], in experiment [4], in experiment [6], in experiment [8] and in experiment [9] was inactive. In addition, the result in [10], in experiment [11], in experiment [12] and in experiment [14] was inactive. The AC50 in experiment [3] is 5.9 µM (active); in experiment [5] it was 9.31 µM (active); in experiment [7] it was 22.3 µM (active); in experiment [13] it was 4.21 µM (active); in experiment [15], 5.26 µM (active); in experiment [16], 10.8 µM (active). For the same molecule, the concentration at half-maximal activity (AC50) in experiment [17] is 5.54 µM (active); in experiment [18], 6.69 µM (active); in experiment [20] it was 4.18 µM (active); in [19] it was 8.28 µM (active).
For the molecule `Cc1c2ccccc2c(C)c2c1ccc1ccccc12`, the outcome in experiment [1], in experiment [2], in [3], in experiment [6], in experiment [7] and in experiment [8] was inactive. Further, the result in experiment [9], in experiment [10], in experiment [11], in experiment [12], in experiment [13] and in experiment [14] was inactive. The outcome in experiment [16] and in experiment [17] was inactive. Also, the AC50 in experiment [4] was 3.97 µM (active); in experiment [5], 10.1 µM (active); in [15] it was 15.3 µM (active); in experiment [18], 24.8 µM (active); in experiment [19] it was 25.3 µM (active).

Values taken from PubChem BioAssay (EPA / NIEHS).
